Reference: the supplement of paper PMC6897291
Structures can show the parent of a compound that is named as a salt.

Experiments:
U-2932 [1] = assay: growth inhibition by drug alone (1 - RLU/untreated control) (fraction); higher = stronger inhibition; settings: 177Lu-lilotomab satetraxetan 0 ug/ml
Summary of the method: (§1)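 Growth inhibition was calculated from RealTime-Glo RLU against untreated no-drug wells. Values equal 1 − RLU/mean of 48 untreated no-drug wells per plate, read daily from day 3 after 1 h at 37°C. RIVA and U-2932 cells, with or without 18 h pretreatment by a radiolabelled anti-CD37 antibody conjugate (~600 MBq/mg; 0.5 µg/ml RIVA, 1 µg/ml U-2932), were washed and plated at 3,000 cells/well on compound-printed plates at 10/100 nM (RIVA) or 10/1,000 nM (U-2932).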

RIVA [2] = assay: as above; settings: 177Lu-lilotomab satetraxetan 0 ug/ml
Summary of the method: as §1

U-2932 [3] = assay: growth inhibition by drug plus 177Lu-lilotomab satetraxetan (1 - RLU/untreated control) (fraction); higher = stronger inhibition; settings: 177Lu-lilotomab satetraxetan 1 ug/ml
Summary of the method: as §1

RIVA [4] = assay: as above; settings: 177Lu-lilotomab satetraxetan 0.5 ug/ml
Summary of the method: as §1

SMILES	growth inhibition by drug alone (U-2932 [1]; 10 nM, time (day): 3)	growth inhibition by drug alone (U-2932 [1]; 10 nM, time (day): 4)	growth inhibition by drug alone (U-2932 [1]; 10 nM, time (day): 5)	growth inhibition by drug alone (U-2932 [1]; 10 nM, time (day): 6)	growth inhibition by drug alone (U-2932 [1]; 1000 nM, time (day): 3)	growth inhibition by drug alone (U-2932 [1]; 1000 nM, time (day): 4)	growth inhibition by drug alone (U-2932 [1]; 1000 nM, time (day): 5)	growth inhibition by drug alone (U-2932 [1]; 1000 nM, time (day): 6)	growth inhibition by drug alone (RIVA [2]; 10 nM, time (day): 3)	growth inhibition by drug alone (RIVA [2]; 10 nM, time (day): 4)	growth inhibition by drug alone (RIVA [2]; 10 nM, time (day): 5)	growth inhibition by drug alone (RIVA [2]; 10 nM, time (day): 6)	growth inhibition by drug alone (RIVA [2]; 100 nM, time (day): 3)	growth inhibition by drug alone (RIVA [2]; 100 nM, time (day): 4)	growth inhibition by drug alone (RIVA [2]; 100 nM, time (day): 5)	growth inhibition by drug alone (RIVA [2]; 100 nM, time (day): 6)	growth inhibition by drug plus 177Lu-lilotomab satetraxetan (U-2932 [3]; 10 nM, time (day): 3)	growth inhibition by drug plus 177Lu-lilotomab satetraxetan (U-2932 [3]; 10 nM, time (day): 4)	growth inhibition by drug plus 177Lu-lilotomab satetraxetan (U-2932 [3]; 10 nM, time (day): 5)	growth inhibition by drug plus 177Lu-lilotomab satetraxetan (U-2932 [3]; 10 nM, time (day): 6)	growth inhibition by drug plus 177Lu-lilotomab satetraxetan (U-2932 [3]; 1000 nM, time (day): 3)	growth inhibition by drug plus 177Lu-lilotomab satetraxetan (U-2932 [3]; 1000 nM, time (day): 4)	growth inhibition by drug plus 177Lu-lilotomab satetraxetan (U-2932 [3]; 1000 nM, time (day): 5)	growth inhibition by drug plus 177Lu-lilotomab satetraxetan (U-2932 [3]; 1000 nM, time (day): 6)	growth inhibition by drug plus 177Lu-lilotomab satetraxetan (RIVA [4]; 10 nM, time (day): 3)	growth inhibition by drug plus 177Lu-lilotomab satetraxetan (RIVA [4]; 10 nM, time (day): 4)	growth inhibition by drug plus 177Lu-lilotomab satetraxetan (RIVA [4]; 10 nM, time (day): 5)	growth inhibition by drug plus 177Lu-lilotomab satetraxetan (RIVA [4]; 10 nM, time (day): 6)	growth inhibition by drug plus 177Lu-lilotomab satetraxetan (RIVA [4]; 100 nM, time (day): 3)	growth inhibition by drug plus 177Lu-lilotomab satetraxetan (RIVA [4]; 100 nM, time (day): 4)	growth inhibition by drug plus 177Lu-lilotomab satetraxetan (RIVA [4]; 100 nM, time (day): 5)	growth inhibition by drug plus 177Lu-lilotomab satetraxetan (RIVA [4]; 100 nM, time (day): 6)
N#Cc1ccc(C(c2ccc(C#N)cc2)n2cncn2)cc1 [Letrozole]	-0.0916	-0.0615	-0.0521	0.00419	-0.0775	-0.0542	-0.0553	-0.0728	-0.194	-0.245	-0.249	-0.307	-0.0878	-0.169	-0.207	-0.242	-0.121	-0.0795	-0.0651	0.00121	-0.131	-0.067	-0.0375	0.0441	0.418	0.498	0.524	0.535	0.319	0.397	0.409	0.401
C[C@@H](O[C@H]1OCCN(Cc2n[nH]c(=O)[nH]2)[C@H]1c1ccc(F)cc1)c1cc(C(F)(F)F)cc(C(F)(F)F)c1 [Aprepitant (MK-0869)]	-0.0806	-0.0554	-0.0486	0.0358	-0.0765	-0.0282	-0.0265	-0.0573	-0.223	-0.258	-0.291	-0.358	-0.233	-0.342	-0.277	-0.366	-0.142	-0.123	-0.143	-0.121	-0.075	0.0386	0.0779	0.19	0.306	0.465	0.481	0.488	0.319	0.43	0.441	0.419
Cc1cnc(NC(=O)Nc2cc(Br)c(C)cc2OC[C@@H]2CNCCO2)cn1	0.0563	0.0329	0.0344	0.113	0.227	0.217	0.207	0.233	-0.0313	-0.0243	-0.0759	-0.161	0.0523	0.0207	-0.0517	-0.0919	-0.00545	0.00557	0.0372	0.164	0.245	0.335	0.376	0.486	0.47	0.531	0.56	0.57	0.176	0.216	0.235	0.246
CNC(=O)c1cc(Oc2ccc(NC(=O)Nc3ccc(Cl)c(C(F)(F)F)c3)cc2)ccn1 [Sorafenib (Nexavar)]	0.065	0.061	0.0056	-0.0896	0.0548	0.172	0.16	0.0821	-0.0351	-0.0584	-0.0811	-0.269	-0.171	-0.0734	-0.0752	-0.125	-0.0368	-0.00107	-0.00478	0.0413	-0.000329	0.177	0.189	0.145	0.328	0.487	0.498	0.507	0.415	0.561	0.594	0.583
COCC[n+]1c2c(n(Cc3cnccn3)c1C)C(=O)c1ccccc1C2=O	0.948	0.947	0.963	0.974	0.989	0.989	0.989	0.989	0.984	0.981	0.98	0.981	0.98	0.979	0.98	0.979	0.945	0.95	0.969	0.977	0.988	0.988	0.989	0.991	0.988	0.985	0.986	0.986	0.986	0.989	0.989	0.989
COc1cc2nccc(Oc3ccc(NC(=O)Nc4cc(C)on4)c(Cl)c3)c2cc1OC [Tivozanib (AV-951)]	0.14	0.0745	-0.00279	-0.0876	0.0629	0.0968	0.0897	0.0763	0.0535	0.0633	0.0278	-0.222	0.0881	0.104	0.0755	0.00134	0.0499	0.0836	0.127	0.144	0.13	0.217	0.26	0.368	0.453	0.547	0.57	0.565	0.438	0.535	0.537	0.526
O=C(NOC[C@H](O)CO)c1ccc(F)c(F)c1Nc1ccc(I)cc1F	0.189	0.198	0.0482	0.0357	0.152	0.19	0.102	0.0951	0.198	0.141	0.026	-0.212	0.191	0.122	0.0195	-0.189	0.138	0.163	0.15	0.218	0.162	0.231	0.189	0.269	0.487	0.514	0.508	0.496	0.552	0.532	0.512	0.467
CNC(=O)[C@@H](NC(=O)[C@H](CC(C)C)[C@H](O)C(=O)NO)C(C)(C)C [Marimastat]	-0.0984	-0.0992	-0.103	-0.269	-0.124	-0.117	-0.167	-0.336	-0.274	-0.343	-0.475	-0.556	-0.508	-0.486	-0.476	-0.599	-0.127	-0.0607	0.00218	0.096	-0.0404	-0.014	0.0136	0.157	0.34	0.438	0.469	0.492	0.34	0.431	0.449	0.457
O=c1c(O)c(-c2ccc(O)c(O)c2)oc2cc(O)cc(O)c12 [Quercetin (Sophoretin)]	0.129	0.074	-0.0824	-0.0972	0.0543	0.0523	0.0143	-0.101	-0.0527	-0.036	-0.117	-0.426	-0.494	-0.296	-0.357	-0.683	0.0451	0.0897	0.166	0.21	0.0503	0.0821	0.135	0.211	0.546	0.61	0.613	0.619	0.346	0.469	0.48	0.508
CCOc1ccc(Nc2nc(-c3c(C)nc4ccccn34)cs2)cc1	0.225	0.209	0.0949	0.0852	0.961	0.972	0.979	0.982	0.0293	0.0644	-0.0241	-0.237	0.931	0.948	0.951	0.952	0.151	0.185	0.267	0.311	0.968	0.978	0.983	0.987	0.559	0.602	0.61	0.62	0.945	0.965	0.97	0.973
CC[C@@]1(O)C(=O)OCc2c1cc1n(c2=O)Cc2cc3c(CN(C)C)c(O)ccc3nc2-1 [Topotecan HCl]	0.427	0.494	0.544	0.586	0.952	0.969	0.977	0.981	0.45	0.629	0.715	0.801	0.689	0.808	0.85	0.882	0.403	0.516	0.604	0.67	0.97	0.978	0.983	0.985	0.802	0.878	0.913	0.944	0.814	0.883	0.91	0.931
COc1cc(OC2CCN(C)CC2)ccc1Nc1ncc2c(n1)n(C1CCCC1)c(=O)n2C	-0.0462	-0.0489	-0.0615	-0.034	-0.165	-0.184	-0.206	-0.247	-0.233	-0.291	-0.358	-0.453	-0.524	-0.553	-0.545	-0.66	-0.087	-0.0366	0.0152	0.102	-0.121	-0.0709	-0.0115	0.128	0.539	0.578	0.601	0.587	0.355	0.432	0.453	0.479
Oc1ccc(Nc2nc(-c3ccc(Cl)cc3)cs2)cc1	0.0714	0.0415	-0.0308	-0.079	0.00763	0.0746	-0.00976	-0.13	-0.021	-0.0647	-0.176	-0.522	-0.28	-0.263	-0.403	-0.57	-0.0159	0.00418	0.0159	-0.00943	0.0757	0.243	0.237	0.277	0.383	0.501	0.516	0.539	0.158	0.298	0.304	0.293
